# Reference: PubChem BioAssay (NCI)
# Values joined by “and” are separate entries in the source; they are usually repeats but may differ in a detail not shown here. Identical values can stand only once. About 83,000 compounds went through this panel and 20% of them were active in at least one assay; those are over-represented in the sample as a whole.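 Treatment: one concentration, 48 hours, 96-well format. Scoring: percent growth, with anything below 10 considered active.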 Unmarked numbers belong to inactive results. Active and inactive are the calls of the source.
# Tested on: T-47D breast
# Experiment: NCI-60 one-dose screen, 48 h (100 = growth as untreated, 0 = no growth, -100 = all killed)
# Details: 10 µM
row,Compound,growth
1,Cc1cc(C)c(N2C(=O)CC(Sc3ccccc3N)C2=O)c(C)c1 (centres undefined),87.8%
2,COc1cc(N)ccc1Nc1c2ccccc2nc2ccccc12,92.3%
3,O=[N+]([O-])c1cc(S(=O)(=O)Nc2ccccc2)ccc1Cl,69.6%
4,CCOC(=O)[C@]1(Br)CC[C@@]1(Br)C(=O)OCC,70.7%
5,N#C/C(=C/N1C(=O)/C(=C/c2ccc([N+](=O)[O-])cc2)SC1=S)c1nc2ccccc2s1,53.6%
6,Cn1ncc2cc3c(Nc4ccc(Cl)cc4)cccc3nc21,77.2%
7,S=P(N1CC1)(N1CC1)N1CC1,103% and 98.1%
8,O=C1c2cccc3cc([N+](=O)[O-])cc(c23)C(=O)N1CCN1CCCC1,-6.31% (active)
9,N#CC(=C1C=CC(=NO)C=C1)c1ccccc1,-8.58% (active)
10,Cc1cc(N=C2C=CC(=[N+](C)C)C=C2)c(N)cc1N,87.1%
11,CN(C)CCNc1cccc2sc3ccc(O)cc3c(=O)c12,64.4%
12,O=C(NC(=S)Nc1ccccn1)c1ccccc1,59.1%
13,Cn1c2nc3ccccc3c-2nc2ccccc21,78.9% and 72%
14,CCC(C)(c1ccc(O)c(C)c1)c1ccc(O)c(C)c1,-5.53% (active)
15,O=Nc1ccc(Nc2ccccc2)cc1,63.2%
16,O=c1[nH]cc(/C=N\Nc2ccccc2)c(=O)[nH]1,42.4%
17,CN(C)c1ccc(/C=C/c2ccnc3ccccc23)cc1N,48.3%
18,COc1cccc(C(c2cc3c(cc2O)OCO3)N2CCOCC2)c1OC (centres undefined),97.2%
19,O=C1C=CC(=O)N1c1ccc(N2C(=O)C=CC2=O)cc1,95.9%
20,CC(=O)O[C@H]1C(=O)[C@@]2(C)[C@H]([C@H](OC(=O)c3ccccc3)[C@]3(O)C[C@H](OC(=O)[C@H](O)[C@@H](NC(=O)c4ccccc4)c4ccccc4)C(C)=C1C3(C)C)[C@]1(OC(C)=O)CO[C@@H]1C[C@@H]2O,48.7% and 32.3%
21,CCC(=O)Oc1ccc(/C=N/NC(N)=S)nc1,35.7%
22,COc1ccc(C(C#N)=C2C=CC(=NO)C=C2)cc1,1.56% (active)
23,CN(CC(=O)O)c1ccc(/C=C/c2ccnc3ccccc23)cc1,55.4%

# Tested on: BT-549 breast
# Experiment: as above
# Details: 10 µM
row,Compound,growth
1,Cc1cc(C)c(N2C(=O)CC(Sc3ccccc3N)C2=O)c(C)c1 (centres undefined),96.2%
2,COc1cc(N)ccc1Nc1c2ccccc2nc2ccccc12,90%
3,O=[N+]([O-])c1cc(S(=O)(=O)Nc2ccccc2)ccc1Cl,92.5%
4,CCOC(=O)[C@]1(Br)CC[C@@]1(Br)C(=O)OCC,123%
5,N#C/C(=C/N1C(=O)/C(=C/c2ccc([N+](=O)[O-])cc2)SC1=S)c1nc2ccccc2s1,84%
6,Cn1ncc2cc3c(Nc4ccc(Cl)cc4)cccc3nc21,97.4%
7,S=P(N1CC1)(N1CC1)N1CC1,102% and 85.8%
8,O=C1c2cccc3cc([N+](=O)[O-])cc(c23)C(=O)N1CCN1CCCC1,3.71% (active)
9,N#CC(=C1C=CC(=NO)C=C1)c1ccccc1,-7.31% (active)
10,Cc1cc(N=C2C=CC(=[N+](C)C)C=C2)c(N)cc1N,96.3%
11,CN(C)CCNc1cccc2sc3ccc(O)cc3c(=O)c12,65.8%
12,O=C(NC(=S)Nc1ccccn1)c1ccccc1,77.1%
13,Cn1c2nc3ccccc3c-2nc2ccccc21,90.5% and 92.6%
14,CCC(C)(c1ccc(O)c(C)c1)c1ccc(O)c(C)c1,192%
15,O=Nc1ccc(Nc2ccccc2)cc1,78.8%
16,O=c1[nH]cc(/C=N\Nc2ccccc2)c(=O)[nH]1,82.5%
17,CN(C)c1ccc(/C=C/c2ccnc3ccccc23)cc1N,60.3%
18,COc1cccc(C(c2cc3c(cc2O)OCO3)N2CCOCC2)c1OC (centres undefined),94.7%
19,O=C1C=CC(=O)N1c1ccc(N2C(=O)C=CC2=O)cc1,89.6%
20,CC(=O)O[C@H]1C(=O)[C@@]2(C)[C@H]([C@H](OC(=O)c3ccccc3)[C@]3(O)C[C@H](OC(=O)[C@H](O)[C@@H](NC(=O)c4ccccc4)c4ccccc4)C(C)=C1C3(C)C)[C@]1(OC(C)=O)CO[C@@H]1C[C@@H]2O,6.6% (active)
21,CCC(=O)Oc1ccc(/C=N/NC(N)=S)nc1,51.2%
22,COc1ccc(C(C#N)=C2C=CC(=NO)C=C2)cc1,106%
23,CN(CC(=O)O)c1ccc(/C=C/c2ccnc3ccccc23)cc1,65.3%

# Tested on: MDA-MB-435 melanoma
# Experiment: as above
# Details: 10 µM
row,Compound,growth
1,Cc1cc(C)c(N2C(=O)CC(Sc3ccccc3N)C2=O)c(C)c1 (centres undefined),-20.8% (active)
2,COc1cc(N)ccc1Nc1c2ccccc2nc2ccccc12,87.9%
3,O=[N+]([O-])c1cc(S(=O)(=O)Nc2ccccc2)ccc1Cl,98.6%
4,CCOC(=O)[C@]1(Br)CC[C@@]1(Br)C(=O)OCC,94.8%
5,N#C/C(=C/N1C(=O)/C(=C/c2ccc([N+](=O)[O-])cc2)SC1=S)c1nc2ccccc2s1,99%
6,Cn1ncc2cc3c(Nc4ccc(Cl)cc4)cccc3nc21,100%
7,S=P(N1CC1)(N1CC1)N1CC1,105% and 97.2%
8,O=C1c2cccc3cc([N+](=O)[O-])cc(c23)C(=O)N1CCN1CCCC1,16.2%
9,N#CC(=C1C=CC(=NO)C=C1)c1ccccc1,-20.7% (active)
10,Cc1cc(N=C2C=CC(=[N+](C)C)C=C2)c(N)cc1N,101%
11,CN(C)CCNc1cccc2sc3ccc(O)cc3c(=O)c12,29.3%
12,O=C(NC(=S)Nc1ccccn1)c1ccccc1,105%
13,Cn1c2nc3ccccc3c-2nc2ccccc21,109% and 125%
14,CCC(C)(c1ccc(O)c(C)c1)c1ccc(O)c(C)c1,78.8%
15,O=Nc1ccc(Nc2ccccc2)cc1,83.6%
16,O=c1[nH]cc(/C=N\Nc2ccccc2)c(=O)[nH]1,42.5%
17,CN(C)c1ccc(/C=C/c2ccnc3ccccc23)cc1N,38.6%
18,COc1cccc(C(c2cc3c(cc2O)OCO3)N2CCOCC2)c1OC (centres undefined),98%
19,O=C1C=CC(=O)N1c1ccc(N2C(=O)C=CC2=O)cc1,107%
20,CC(=O)O[C@H]1C(=O)[C@@]2(C)[C@H]([C@H](OC(=O)c3ccccc3)[C@]3(O)C[C@H](OC(=O)[C@H](O)[C@@H](NC(=O)c4ccccc4)c4ccccc4)C(C)=C1C3(C)C)[C@]1(OC(C)=O)CO[C@@H]1C[C@@H]2O,-4.97% (active) and -14.7% (active)
21,CCC(=O)Oc1ccc(/C=N/NC(N)=S)nc1,54.9%
22,COc1ccc(C(C#N)=C2C=CC(=NO)C=C2)cc1,23.2%
23,CN(CC(=O)O)c1ccc(/C=C/c2ccnc3ccccc23)cc1,38.1%
